According to PubChem BioAssay (NCATS):
Values joined by “and” are separate entries in the source; they are usually repeats but may differ in a detail not shown here. Equal values may be shown once. Inconclusive results are not listed. Active and inactive are the calls of the source. Unless noted, the call rests on the fitted dose curve; in most records, active means well fitted curve in the direction sought with a large enough effect; inconclusive means small, poorly fitted or top-dose-only effect, or another doubt; inactive means no such curve, though single readings can be large; an effect the other way counts as inactive or inconclusive.

Columns and labels:
[1] = Cell Viability - BJ (AID 421; calls by dose curve;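 further: potency means the concentration at half of the fitted maximal effect; cells exposed to compound for 40 hours at 37 °C before readout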); details: BJ fibroblast viability, qHTS
Procedure, shortened: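 Quantitative HTS: ATP depletion in BJ cells after 40 hr compound exposure in complete culture medium, detected with CellTiter-Glo; AC50 from standard Hill fits.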

[2] = Cellular Toxicity (caspase-3) HUV-EC-C (AID 656); details: HUV-EC-C cells, caspase-3 activation (apoptosis), vehicle = 0, 100 µM tamoxifen = 100%; series mostly up to 92.2 µM
Procedure, shortened: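 Luminescent Caspase-Glo 3/7 readout after 16 h, 37 °C compound exposure of HUV-EC-C endothelial cells, 1000 per well, complete medium. AC50 derived by Hill fitting, with DMSO as baseline and 100 uM tamoxifen as full activation.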

[3] = Cellular Toxicity (caspase-3) MRC-5 (AID 659); details: MRC-5 cells, luminescence, normalized: DMSO 0%, 10 µM staurosporine 100%; series mostly up to 91.7 µM
Procedure, shortened: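 Concentration-dependent caspase 3/7 activation is measured in human normal lung fibroblasts (MRC-5) following 16-hour treatment. AC50 values come from standard Hill-equation modeling of luminescence normalized to DMSO and 10 uM staurosporine.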

[4] = Cellular Toxicity (caspase-3) Mesangial (AID 660); details: mesangial cells, normalized: DMSO 0%, 100 µM tamoxifen 100%; series mostly up to 91.7 µM;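 further: combined caspase 3 and 7 activity read by Caspase-Glo luminescence; cells exposed to compound for 16 h before the caspase read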
Procedure, shortened: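 Mesangial cells, 1000/well, 5 h settle at 37 °C; compound 16 h, 37 °C; Caspase-Glo 3/7 reagent 20 min RT; luminescence. Norm.: DMSO = 0%, tamoxifen 100 uM = 100%. AC50, Hill fit.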

[5] = Cellular Toxicity (caspase-3) SK-N-SH (AID 661); details: SK-N-SH caspase-3 activation, qHTS; series mostly up to 91.7 µM
Procedure, shortened: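 Human neuroblastoma SK-N-SH, 1500 cells/well, 5 hr pre-incubation, then compound 16 hr, 37 °C. Caspase-Glo 3/7 reagent, 1 hr RT, luminescence. Norm. to DMSO/10 uM staurosporine; Hill-fit AC50.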

[6] = Cellular Toxicity (caspase-3) Hek293 (AID 664); details: HEK293 caspase-3 activation, DMSO = 0%, 100 µM tamoxifen = 100%; at 92.2 µM (top of the series);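 further: cells exposed to compound for 16 h at 37 °C before readout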
Procedure, shortened: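 Cells plated, 5 hr at 37 °C; compounds added; 16 hr at 37 °C; Caspase-Glo 3/7 reagent, 20 min RT; luminescence read. Activation expressed relative to DMSO and 100 uM tamoxifen, AC50 by Hill model.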

[7] = Cellular Toxicity (caspase-3) NIH 3T3 (AID 666); details: NIH 3T3 caspase-3 activation, apoptosis/toxicity; series mostly up to 92.2 µM;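 further: caspase signal read after 16 h compound exposure; 0% = DMSO basal and 100% = 100 µM tamoxifen stimulation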
Procedure, shortened: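 Luminescence from aminoluciferin released by caspase-3/7 cleavage of a peptide substrate served as read-out. Mouse fibroblast NIH 3T3 cells were exposed to compounds over a concentration range for 16 hours, and AC50 values came from standard Hill modelling.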

[8] = target: Cytochrome P450 3A4 (Homo sapiens) (UniProt P08684); assay: qHTS Assay for Inhibitors and Substrates of Cytochrome P450 3A4 (AID 884); details: recombinant CYP3A4, Luciferin-PPXE luminescence; series mostly up to 57.1 µM; further: on the % scale 0 is the no-effect control and ±100 the full control effect; nearly all actives have a fitted effect of over 50% in size
Procedure, shortened: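 20 nM human CYP3A4 with 25 uM Luciferin-PPXE (at KM) in 200 mM KPO4, preincubated 10 min with compound; NADPH regeneration started a 60 min RT reaction. Luciferin detected by luminescence, normalized to 57 uM ketoconazole as full inhibition.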

[9] = MultiTox-Fluor Cytotoxicity Assay - LYMP1-001 - Dead Cells (AID 946); details: LYMP1-001 lymphoblastoid cells, dead-cell protease fluorescence; series mostly up to 92.2 µM;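 further: 0% = DMSO and 100% = tetraoctylammonium bromide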
Procedure, shortened: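 In this qHTS, 15 uM tetraoctylammonium bromide defined 100% and DMSO defined basal activity. Lymphoblastoid cells (LYMP1-001, 2500 per well) received compound for 16 hr at 37 C before a fluorogenic dead-cell substrate readout at 485/520 nm.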

[10] = Cell Viability - LYMP1-002 - Assay at 16 hr (AID 948); details: LYMP1-002 lymphoblastoid cell viability; series mostly up to 92.2 µM;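 further: 0% = DMSO alone and full effect = 92 µM tetraoctylammonium bromide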
Procedure, shortened: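 ATP luminescence (CellTiter-Glo) was measured after 16 hr compound exposure at 37 C of 2500 lymphoblastoid LYMP1-002 cells per well. Concentration-response curves were fitted with the Hill equation to give AC50.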

[11] = MultiTox-Fluor Cytotoxicity Assay - LYMP1-003 - Live Cells (AID 962); details: LYMP1-003 lymphoblastoid cells, MultiTox-Fluor live-cell protease fluorescence; series mostly up to 92.2 µM;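 further: cells exposed to compound for 16 hours at 37 °C; 0% = DMSO only and full loss = 92 µM tetraoctylammonium bromide; cytotoxic hits lower the live-cell protease signal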
Procedure, shortened: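 qHTS, 1536-well; 2500 cells/well LYMP1-003; 5 hr 37 C settle; cpd 16 hr 37 C; MultiTox-Fluor reagent 60 min RT; live-cell protease fluor. 405/510; Hill-fit AC50; tetraoctylammonium bromide pos. ctrl.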

[12] = Cell Viability - LYMP2-003 (AID 965); details: LYMP2-003 lymphoblastoid cell viability; series mostly up to 92.2 µM;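 further: cells exposed to compounds for 24 h before reading; 0% = DMSO only and full effect = 92 µM tetraoctylammonium bromide; nearly all actives have a fitted effect of over 50% in size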
Procedure, shortened: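 CellTiter-Glo luminescence quantified ATP loss after 24 h compound treatment of LYMP2-003 lymphoblastoid cells at 37 C. Titration series were fitted with the standard Hill equation to give AC50.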

[13] = Cell Viability - LYMP2-026 (AID 989); details: LYMP2-026 lymphoblastoid cell viability, qHTS; series mostly up to 92.2 µM; further: on the % scale 0 is the no-effect control and ±100 the full control effect; nearly all actives have a fitted effect of over 50% in size
Procedure, shortened: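 Luminescent ATP signal (CellTiter-Glo, 30 min room temperature) measures viable lymphoblastoid cells after 24 hr compound treatment at 37 C. Decreased ATP reflects acute toxicity; AC50 values come from Hill-equation modeling.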

[14] = Cell Viability - LYMP1-002 - Assay at 40 hr (AID 994); details: LYMP1-002 lymphoblastoid cell viability; series mostly up to 92.2 µM;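 further: 0% = DMSO only and full inhibition = 92 µM tetraoctylammonium bromide; nearly all actives have a fitted effect of over 60% in size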
Procedure, shortened: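 Luminescent ATP signal served as the viability readout, with decreases taken as toxicity. Cells were treated with compounds across a concentration range for 40 hours at 37 C, and AC50 values came from standard Hill modeling.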

[15] = qHTS Assay for Identification of Small Molecule Inducers of Hypoxia Response (AID 2120; active means well fitted curve in the direction sought with a large enough effect in the signal ratio, with a control signal flat, not every such curve was filed as active; the % refers to the signal ratio; further: 0% is about no effect); details: hypoxia response reporter cells, beta-lactamase ratio readout; series mostly up to 104 µM
Procedure, shortened: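 ME-180 HRE-bla cells plated in Opti-MEM/0.5% dialyzed FBS, rested 4-5 h, then dosed with compound titrations by pin tool. After 17 h at 37 degrees C, CCF4 dye loaded 2.5 h at RT; 460/530 nm ratio gave %Activity and AC50.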

[16] = qHTS assay for environmental chemicals that activate the Aryl hydrocarbon Receptor (AhR) signaling pathway (AID 651777); details: 1A2-DRE human hepatoma cells, luciferase, 24 h; activation: stronger effect = higher value; further: % of control where 0% means no effect; nearly all actives have a fitted effect of over 15% in size
Procedure, shortened: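 Luminescence (One-Glo, 30 min, room temperature) reports AhR-driven luciferase in stably transfected human hepatoma cells bearing DRE and CYP1A2 promoter. Cells (1,200/well) were treated with compound for 24 hr at 37 C in qHTS format.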

[17] = target: Peroxisome proliferator-activated receptor alpha (Homo sapiens) (UniProt Q07869); assay: qHTS assay for small molecule agonists of the peroxisome proliferator-activated receptor alpha (PPARalpha) signaling pathway (AID 651778); details: PathHunter PPARalpha complementation, chemiluminescence, 6 h; stronger effect = higher value; further: % of control where 0% means no effect
Procedure, shortened: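 Chemiluminescence from complemented enzyme reported PPARalpha activation in cells after 6 hr of compound treatment at 37 C. The detection reagent was incubated for 60 min at room temperature, and compounds were scored as agonists.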

[18] = qHTS assay for small molecule agonists of the antioxidant response element (ARE) signaling pathway measured by Nrf2-dependant transcriptional activity - cell viability counter screen (AID 720653; active means well fitted curve in the direction sought with a large enough effect in the repeat runs; an effect the other way counts as inactive or inconclusive; further: on the % scale 0 is the no-effect control and ±100 the full control effect); details: ARE-bla HepG2 viability, CellTiter-Glo ATP luminescence, 16 h; stronger effect = lower value
Procedure, shortened: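 Cytotoxicity counter screen: intracellular ATP quantified by CellTiter-Glo luminescence in the same ARE-bla HepG2 plates, after 16 h compound exposure and a 2 h beta-lactamase substrate step.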

[19] = qHTS assay for cell viability of the p53RE-bla HCT-116 cell line (AID 743292); details: p53RE-bla HCT-116 viability, ATP luminescence, 16 h; series mostly up to 95 µM; further: on the % scale 0 is the no-effect control and ±100 the full control effect; nearly all actives have a fitted effect of over 55% in size
Procedure, shortened: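 ATP-based luminescent viability (CellTiter-Glo, 30 min RT) after 16 h compound treatment at 37 C of p53RE-bla HCT-116 cells, seeded at 4,000 cells/well and rested 5 h before dosing.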

Chain of Peroxisome proliferator-activated receptor alpha (Homo sapiens) (Q07869 whole entry, looked up): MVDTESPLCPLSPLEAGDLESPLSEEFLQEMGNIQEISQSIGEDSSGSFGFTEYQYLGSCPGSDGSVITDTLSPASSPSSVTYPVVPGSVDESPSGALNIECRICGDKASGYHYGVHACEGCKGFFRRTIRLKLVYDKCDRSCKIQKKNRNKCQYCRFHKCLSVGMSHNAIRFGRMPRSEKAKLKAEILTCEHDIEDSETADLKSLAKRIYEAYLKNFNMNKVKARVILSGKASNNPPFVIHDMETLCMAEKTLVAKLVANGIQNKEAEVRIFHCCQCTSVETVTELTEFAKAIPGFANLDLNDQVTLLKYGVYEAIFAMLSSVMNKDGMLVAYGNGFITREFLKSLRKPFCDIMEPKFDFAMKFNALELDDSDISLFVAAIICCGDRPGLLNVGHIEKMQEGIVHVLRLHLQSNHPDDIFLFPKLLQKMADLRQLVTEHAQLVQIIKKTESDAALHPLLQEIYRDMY
Chain of Cytochrome P450 3A4 (Homo sapiens) (P08684 whole entry, looked up): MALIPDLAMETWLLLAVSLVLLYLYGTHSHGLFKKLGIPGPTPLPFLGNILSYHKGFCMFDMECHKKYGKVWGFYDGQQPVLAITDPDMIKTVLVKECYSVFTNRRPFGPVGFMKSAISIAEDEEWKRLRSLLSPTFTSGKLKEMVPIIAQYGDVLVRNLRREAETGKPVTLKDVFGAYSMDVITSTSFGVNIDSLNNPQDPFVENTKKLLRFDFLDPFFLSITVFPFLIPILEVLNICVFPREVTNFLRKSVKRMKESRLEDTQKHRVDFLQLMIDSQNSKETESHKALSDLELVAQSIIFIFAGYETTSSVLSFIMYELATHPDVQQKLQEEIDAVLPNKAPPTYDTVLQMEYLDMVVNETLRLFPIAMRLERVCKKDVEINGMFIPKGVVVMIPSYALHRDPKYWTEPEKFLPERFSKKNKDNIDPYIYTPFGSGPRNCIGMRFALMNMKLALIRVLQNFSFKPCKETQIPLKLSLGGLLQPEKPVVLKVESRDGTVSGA

CN(C)C(=O)Nc1cccc(C(F)(F)F)c1
inactive: Potency [1] > 92 µM | outcome [2] | outcome [3] | outcome [4] | Potency [5] | caspase-3 activation [6] 0.171% | Potency [7] | Potency [8] | outcome [9] | outcome [10] | outcome [11] | Potency [12] | Potency [13] | Potency [14] | Potency [15] | activation [16] -0.624% and 0.852% | max response [17] -1.29% and 0.409% | max response [18] -4.03% and 2.07% | Potency [19]

N#CC(Cl)(Cl)Cl
inactive: Potency [1] > 92 µM | outcome [2] | outcome [3] | outcome [4] | Potency [5] | caspase-3 activation [6] 1.68% | Potency [7] | Potency [8] | outcome [9] | outcome [10] | outcome [11] | Potency [12] | Potency [13] | Potency [14] | Potency [15] | activation [16] 0.19% | max response [17] 9.56% | max response [18] 1.54% | Potency [19]

Cc1ccc(N)c(C)c1
inactive: Potency [1] > 92 µM | outcome [2] | outcome [3] | outcome [4] | Potency [5] | caspase-3 activation [6] 1.54% | Potency [7] | Potency [8] | outcome [9] | outcome [10] | outcome [11] | Potency [12] | Potency [13] | Potency [14] | Potency [15] | activation [16] -0.367% | max response [17] -4.17% | max response [18] -6.08% | Potency [19]

ClCC(Br)CBr (configuration not stated)
inactive: Potency [1] > 92 µM | outcome [2] | outcome [3] | outcome [4] | Potency [5] | caspase-3 activation [6] 0.439% | Potency [7] | Potency [8] | outcome [9] | outcome [10] | outcome [11] | Potency [12] | Potency [13] | Potency [14] | Potency [15] | activation [16] -0.863% | max response [17] -1.61% | max response [18] 3.72% | Potency [19]

c1ccc(Nc2ccc(Nc3ccccc3)cc2)cc1
inactive: Potency [1] > 92 µM | outcome [2] | outcome [3] | outcome [4] | Potency [5] | caspase-3 activation [6] -2.23% | Potency [7] | Potency [8] | outcome [9] | outcome [10] | outcome [11] | Potency [12] | Potency [13] | Potency [14] | Potency [15] | max response [17] -0.732% | max response [18] -13.9% | Potency [19]

Nc1c(Br)cc([N+](=O)[O-])cc1[N+](=O)[O-]
inactive: Potency [1] > 92 µM | outcome [2] | outcome [3] | outcome [4] | Potency [5] | caspase-3 activation [6] 4.97% | Potency [7] | outcome [9] | outcome [10] | outcome [11] | Potency [12] | Potency [13] | Potency [14] | Potency [15] | activation [16] 3.36% | max response [17] -5.44% | max response [18] 13.3% | Potency [19]
